Of roughly 8,800 targets only a part is listed; those with a hit were picked by preference. About 0.5% of all pairs of compound and target were hits.
Tests used:
Assay in all cases: log2 fold change, soluble protein after heating vs DMSO (PISA); higher = thermal stabilisation; K562 lysate, 10 uM; active = over 0.2 and 3.5 SD of the protein, either way, in both replicates (recomputed)
[1] = compound: Cc1cn(-c2cc(NC(=O)c3ccc(C)c(Nc4nccc(-c5cccnc5)n4)c3)cc(C(F)(F)F)c2)cn1 [nilotinib]
Method in brief: (§1)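 A 30 min treatment with 10 μM compound was applied to crude K562 extract at 1 mg/mL protein in PBS pH 7.4 with 1 mM MgCl2. Heating for 3 min spanned 48°C-58°C, after which aliquots were pooled, adjusted to 0.5% NP-40 at 4°C and spun at 21,000xg for 90 min. TMTpro 16plex LC-MS/MS of the supernatant, with channel sums equalised, gave values recorded as log-two fold change in thermal stability against solvent controls, from duplicates.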

[2] = compound: Cc1nc(Nc2n[nH]c3c2CN(C(=O)N[C@H](CN(C)C)c2ccccc2)C3(C)C)c2sccc2n1
Method in brief: as §1

[3] = compound: Cc1nc(Nc2ncc(C(=O)Nc3c(C)cccc3Cl)s2)cc(N2CCN(CCO)CC2)n1 [dasatinib]
Method in brief: as §1

[4] = compound: Cc1ncc(-c2ccnc(Nc3ccc(S(C)(=O)=O)cc3)n2)n1C(C)C
Method in brief: as §1

[5] = compound: Cn1cc(-c2ccc3c(c2)CCN3C(=O)Cc2cccc(C(F)(F)F)c2)c2c(N)ncnc21
Method in brief: as §1

[6] = compound: Cn1cc(CNCC2CCN(c3ncc(C(=O)NO)cn3)CC2)c2ccccc21 [quisinostat]
Method in brief: as §1

[7] = compound: Cn1cncc1[C@@](N)(c1ccc(Cl)cc1)c1ccc2c(c1)c(-c1cccc(Cl)c1)cc(=O)n2C [tipifarnib]
Method in brief: as §1

[8] = compound: NC(=O)Nc1cc(-c2cccc(F)c2)sc1C(=O)N[C@H]1CCCNC1
Method in brief: as §1

[9] = compound: NC(=O)c1cnc(N[C@@H]2CCCC[C@@H]2N)nc1Nc1cccc(-n2nccn2)c1
Method in brief: as §1

[10] = compound: NC1(c2ccc(-c3nc4ccn5c(=O)[nH]nc5c4cc3-c3ccccc3)cc2)CCC1
Method in brief: as §1

[11] = compound: NCC(=O)Nc1ccc(-n2nc(C(F)(F)F)cc2-c2ccc3c(ccc4ccccc43)c2)cc1
Method in brief: as §1

[12] = compound: O=C(CCCCCCC(=O)Nc1ccccc1)NO [vorinostat]
Method in brief: as §1

[13] = compound: O=C(O)c1ccc2c(c1)nc(Nc1cccc(Cl)c1)c1ccncc12 [silmitasertib]
Method in brief: as §1

[14] = compound: O=C1NC(=O)C(c2cnc3ccccn23)=C1c1cn2c3c(cc(F)cc13)CN(C(=O)N1CCCCC1)CC2
Method in brief: as §1

[15] = compound: c1cn2cc(-c3ccc4cn[nH]c4c3)nc(Nc3ccc(N4CCOCC4)cc3)c2n1 [entospletinib]
Method in brief: as §1

Measured: log2 fold change

TTC27 (UniProt Q6P3X3)
active: [12] -0.403
inactive: [1] -0.018 | [2] 0.027 | [3] -0.009 | [4] -0.031 | [5] 0.01 | [6] -0.047 | [7] -0.03 | [8] 0.057 | [9] -0.028 | [10] -0.023 | [11] -0.027 | [13] 0.053 | [14] -0.06 | [15] -0.002

TUBB4B (UniProt P68371)
inactive: [1] 0.049 | [2] -0.05 | [3] -0.025 | [4] -0.034 | [5] -0.005 | [6] 0.033 | [7] -0.001 | [8] 0.006 | [9] -0.019 | [10] 0.009 | [11] 0.014 | [13] 0.024 | [14] -0.001 | [15] 0.005
active: [12] -0.712

TPP2 (UniProt P29144)
inactive: [1] 0.013 | [2] -0.005 | [3] -0.005 | [4] -0.02 | [5] 0.019 | [6] 0.01 | [7] 0.006 | [8] 0.013 | [9] 0 | [10] 0.003 | [11] -0.015 | [12] -0.121 | [13] 0.02 | [14] -0.011 | [15] 0.003

TDRKH (UniProt Q9Y2W6)
inactive: [1] -0.01 | [2] -0.077 | [3] -0.059 | [4] 0.018 | [5] 0.028 | [6] -0.087 | [7] -0.048 | [8] 0.041 | [9] 0.003 | [10] 0.067 | [11] -0.031 | [12] -0.223 | [13] 0.024 | [14] -0.052 | [15] 0.056

THEMIS2 (UniProt Q5TEJ8)
inactive: [1] -0.096 | [2] 0.06 | [3] -0.092 | [4] -0.144 | [5] 0.059 | [6] 0.03 | [7] -0.039 | [8] 0.051 | [9] 0.095 | [10] 0.019 | [11] -0.029 | [13] 0.069 | [14] 0.059 | [15] -0.007
active: [12] -0.315

TUBE1 (UniProt Q9UJT0)
Sequence of UniProt Q9UJT0 (Q9UJT0 whole entry, looked up): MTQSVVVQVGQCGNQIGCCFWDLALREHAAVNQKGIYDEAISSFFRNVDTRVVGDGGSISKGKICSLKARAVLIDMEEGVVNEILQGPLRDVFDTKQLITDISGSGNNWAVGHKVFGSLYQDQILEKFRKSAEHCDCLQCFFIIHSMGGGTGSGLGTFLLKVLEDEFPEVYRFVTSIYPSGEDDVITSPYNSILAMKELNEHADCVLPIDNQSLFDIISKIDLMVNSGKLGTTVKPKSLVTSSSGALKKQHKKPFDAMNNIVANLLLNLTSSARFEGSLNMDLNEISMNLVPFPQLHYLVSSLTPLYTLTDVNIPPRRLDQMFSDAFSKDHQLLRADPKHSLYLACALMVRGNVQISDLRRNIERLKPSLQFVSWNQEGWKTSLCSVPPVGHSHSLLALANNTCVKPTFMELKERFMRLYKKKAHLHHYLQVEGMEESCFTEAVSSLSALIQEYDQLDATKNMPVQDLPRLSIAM
active: [12] -0.264
inactive: [1] 0.036 | [2] -0.051 | [3] 0.017 | [4] -0.046 | [5] -0.028 | [6] -0.037 | [7] 0.029 | [8] 0.064 | [9] 0.007 | [10] 0.025 | [11] 0.024 | [13] -0.049 | [14] -0.036 | [15] -0.027

UFSP2 (UniProt Q9NUQ7)
active: [12] 0.342
inactive: [1] -0.004 | [2] -0.015 | [3] 0.007 | [4] -0.038 | [5] -0.002 | [6] 0.004 | [7] -0.001 | [8] 0.016 | [9] 0.002 | [10] -0.035 | [11] -0.029 | [13] 0.001 | [14] -0.021 | [15] -0.012

TTC5 (UniProt Q8N0Z6)
Sequence of UniProt Q8N0Z6 (Q8N0Z6 whole entry, looked up): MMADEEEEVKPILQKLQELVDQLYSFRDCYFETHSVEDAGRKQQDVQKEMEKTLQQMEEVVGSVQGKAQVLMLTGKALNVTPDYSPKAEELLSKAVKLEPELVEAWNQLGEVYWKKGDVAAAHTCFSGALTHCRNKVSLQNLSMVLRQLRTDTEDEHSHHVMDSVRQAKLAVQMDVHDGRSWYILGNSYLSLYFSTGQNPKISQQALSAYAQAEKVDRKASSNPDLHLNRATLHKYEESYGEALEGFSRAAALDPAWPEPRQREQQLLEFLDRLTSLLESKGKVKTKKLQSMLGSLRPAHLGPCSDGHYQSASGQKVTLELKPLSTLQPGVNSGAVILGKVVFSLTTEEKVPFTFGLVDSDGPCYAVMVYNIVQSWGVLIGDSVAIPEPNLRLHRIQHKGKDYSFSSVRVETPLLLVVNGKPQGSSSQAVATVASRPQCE
active: [12] -0.257
inactive: [1] 0.012 | [2] -0.064 | [3] 0 | [4] -0.016 | [5] 0.047 | [6] -0.084 | [7] 0.01 | [8] 0 | [9] -0.007 | [10] 0.001 | [11] -0.003 | [13] -0.029 | [14] -0.018 | [15] 0.051

TUT4 (UniProt Q5TAX3)
inactive: [1] -0.06 | [2] 0.02 | [3] -0.097 | [4] 0.001 | [5] -0.001 | [6] -0.054 | [7] -0.045 | [8] 0.055 | [9] 0.048 | [10] -0.002 | [11] 0.072 | [13] 0.018 | [14] -0.048 | [15] -0.029
active: [12] -0.398

TPST2 (UniProt O60704)
inactive: [1] -0.02 | [2] -0.03 | [3] -0.007 | [4] 0.016 | [5] 0.008 | [6] -0.076 | [7] -0.058 | [8] 0.064 | [9] -0.064 | [10] -0.087 | [11] 0.045 | [12] 0.132 | [13] -0.03 | [14] -0.048 | [15] 0.016

TTC4 (UniProt O95801)
inactive: [1] -0.04 | [2] -0.034 | [3] 0.025 | [4] -0.018 | [5] 0.012 | [6] -0.07 | [7] -0.01 | [8] 0.025 | [9] 0.023 | [10] -0.018 | [11] 0.013 | [13] 0.022 | [14] -0.009 | [15] 0
active: [12] -0.498

TRAPPC10 (UniProt P48553)
Sequence of UniProt P48553 (P48553 whole entry, looked up): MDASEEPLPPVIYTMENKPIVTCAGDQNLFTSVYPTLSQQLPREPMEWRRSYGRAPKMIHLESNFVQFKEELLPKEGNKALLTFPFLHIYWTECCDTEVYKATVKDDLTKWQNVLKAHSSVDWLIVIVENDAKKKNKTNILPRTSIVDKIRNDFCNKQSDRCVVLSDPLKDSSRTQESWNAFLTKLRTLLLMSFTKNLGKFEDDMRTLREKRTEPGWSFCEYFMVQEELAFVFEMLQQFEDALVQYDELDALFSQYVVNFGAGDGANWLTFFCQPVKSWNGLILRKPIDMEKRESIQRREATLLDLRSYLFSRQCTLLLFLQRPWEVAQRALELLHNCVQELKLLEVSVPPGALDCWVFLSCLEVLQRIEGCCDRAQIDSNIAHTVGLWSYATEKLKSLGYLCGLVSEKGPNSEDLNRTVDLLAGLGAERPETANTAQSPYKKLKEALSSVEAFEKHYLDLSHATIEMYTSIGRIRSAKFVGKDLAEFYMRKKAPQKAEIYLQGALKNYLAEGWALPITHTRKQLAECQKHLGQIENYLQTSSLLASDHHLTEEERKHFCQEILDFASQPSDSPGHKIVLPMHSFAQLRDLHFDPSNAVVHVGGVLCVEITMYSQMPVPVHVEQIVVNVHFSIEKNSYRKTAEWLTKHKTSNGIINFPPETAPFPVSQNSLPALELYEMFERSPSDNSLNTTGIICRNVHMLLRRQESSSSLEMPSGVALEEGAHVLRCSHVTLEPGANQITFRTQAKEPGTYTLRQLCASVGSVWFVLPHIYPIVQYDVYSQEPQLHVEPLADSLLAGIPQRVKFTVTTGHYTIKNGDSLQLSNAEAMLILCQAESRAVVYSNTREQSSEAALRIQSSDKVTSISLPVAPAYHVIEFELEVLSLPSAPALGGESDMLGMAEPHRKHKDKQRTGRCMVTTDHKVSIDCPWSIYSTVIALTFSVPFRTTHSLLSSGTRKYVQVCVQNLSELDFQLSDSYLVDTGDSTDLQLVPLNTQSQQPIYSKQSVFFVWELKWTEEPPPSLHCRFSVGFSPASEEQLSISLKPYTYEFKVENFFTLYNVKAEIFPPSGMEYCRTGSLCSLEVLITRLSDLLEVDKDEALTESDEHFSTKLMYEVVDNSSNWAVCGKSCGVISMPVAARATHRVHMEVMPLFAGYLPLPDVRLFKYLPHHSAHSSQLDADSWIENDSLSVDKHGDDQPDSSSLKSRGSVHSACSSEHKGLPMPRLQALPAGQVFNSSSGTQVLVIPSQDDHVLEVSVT
active: [12] -0.248
inactive: [1] 0.008 | [2] 0 | [3] 0.011 | [4] -0.003 | [5] 0.02 | [6] -0.006 | [7] 0.011 | [8] 0.035 | [9] 0.026 | [10] -0.05 | [11] 0.015 | [13] 0.005 | [14] 0.049 | [15] 0

TMOD1 (UniProt P28289)
Sequence of UniProt P28289 (P28289 whole entry, looked up): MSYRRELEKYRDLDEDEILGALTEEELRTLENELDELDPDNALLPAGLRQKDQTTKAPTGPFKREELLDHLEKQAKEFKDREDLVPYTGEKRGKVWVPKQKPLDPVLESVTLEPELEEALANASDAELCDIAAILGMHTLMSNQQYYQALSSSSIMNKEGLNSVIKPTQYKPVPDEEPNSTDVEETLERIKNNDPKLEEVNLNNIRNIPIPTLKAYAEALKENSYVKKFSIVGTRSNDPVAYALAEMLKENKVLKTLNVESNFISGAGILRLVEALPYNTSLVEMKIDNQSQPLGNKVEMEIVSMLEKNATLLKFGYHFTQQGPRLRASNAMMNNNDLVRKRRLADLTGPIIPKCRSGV
active: [12] -0.312
inactive: [1] -0.029 | [2] -0.032 | [3] 0.011 | [4] -0.02 | [5] 0.014 | [6] -0.007 | [7] -0.013 | [8] 0.031 | [9] 0.008 | [10] -0.015 | [11] 0.005 | [13] 0.02 | [14] -0.005 | [15] 0.01

UBR4 (UniProt Q5T4S7)
inactive: [1] 0.007 | [2] 0.002 | [3] -0.027 | [4] 0.001 | [5] 0.018 | [6] -0.014 | [7] -0.001 | [8] 0.023 | [9] -0.005 | [10] -0.001 | [11] 0 | [12] -0.14 | [13] 0.027 | [14] -0.008 | [15] 0.009

TBL2 (UniProt Q9Y4P3)
Sequence of UniProt Q9Y4P3 (Q9Y4P3 whole entry, looked up): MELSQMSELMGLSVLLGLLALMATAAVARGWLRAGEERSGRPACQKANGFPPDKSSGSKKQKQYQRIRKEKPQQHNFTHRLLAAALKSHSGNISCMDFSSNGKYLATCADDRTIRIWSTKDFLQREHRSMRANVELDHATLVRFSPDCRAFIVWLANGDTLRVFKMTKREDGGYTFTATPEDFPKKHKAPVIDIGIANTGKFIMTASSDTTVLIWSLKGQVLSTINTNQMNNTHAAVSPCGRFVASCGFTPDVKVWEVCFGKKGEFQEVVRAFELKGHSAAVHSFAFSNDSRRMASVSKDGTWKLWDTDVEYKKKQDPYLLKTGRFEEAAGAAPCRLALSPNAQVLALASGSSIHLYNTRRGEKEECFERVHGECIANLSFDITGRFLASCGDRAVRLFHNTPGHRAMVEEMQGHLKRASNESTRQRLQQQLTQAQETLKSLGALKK
active: [12] -0.292
inactive: [1] -0.025 | [2] -0.043 | [3] -0.008 | [4] -0.004 | [5] 0.014 | [6] -0.031 | [7] -0.06 | [8] -0.007 | [9] 0.003 | [10] -0.037 | [11] -0.035 | [13] -0.007 | [14] -0.035 | [15] 0.02

TRIP13 (UniProt Q15645)
inactive: [1] -0.002 | [2] -0.031 | [3] 0.003 | [4] 0.049 | [5] 0.046 | [6] -0.065 | [7] 0.007 | [8] 0.026 | [9] 0.002 | [10] -0.031 | [11] 0.002 | [13] 0.061 | [14] -0.002 | [15] 0.022
active: [12] -0.472

UBR1 (UniProt Q8IWV7)
active: [12] -0.239
inactive: [1] -0.022 | [2] 0.01 | [3] -0.012 | [4] 0.013 | [5] 0.046 | [6] -0.093 | [7] 0.007 | [8] 0.021 | [9] -0.006 | [10] -0.021 | [11] -0.04 | [13] 0.025 | [14] 0.008 | [15] -0.024

TGFBRAP1 (UniProt Q8WUH2)
Sequence of UniProt Q8WUH2 (Q8WUH2 whole entry, looked up): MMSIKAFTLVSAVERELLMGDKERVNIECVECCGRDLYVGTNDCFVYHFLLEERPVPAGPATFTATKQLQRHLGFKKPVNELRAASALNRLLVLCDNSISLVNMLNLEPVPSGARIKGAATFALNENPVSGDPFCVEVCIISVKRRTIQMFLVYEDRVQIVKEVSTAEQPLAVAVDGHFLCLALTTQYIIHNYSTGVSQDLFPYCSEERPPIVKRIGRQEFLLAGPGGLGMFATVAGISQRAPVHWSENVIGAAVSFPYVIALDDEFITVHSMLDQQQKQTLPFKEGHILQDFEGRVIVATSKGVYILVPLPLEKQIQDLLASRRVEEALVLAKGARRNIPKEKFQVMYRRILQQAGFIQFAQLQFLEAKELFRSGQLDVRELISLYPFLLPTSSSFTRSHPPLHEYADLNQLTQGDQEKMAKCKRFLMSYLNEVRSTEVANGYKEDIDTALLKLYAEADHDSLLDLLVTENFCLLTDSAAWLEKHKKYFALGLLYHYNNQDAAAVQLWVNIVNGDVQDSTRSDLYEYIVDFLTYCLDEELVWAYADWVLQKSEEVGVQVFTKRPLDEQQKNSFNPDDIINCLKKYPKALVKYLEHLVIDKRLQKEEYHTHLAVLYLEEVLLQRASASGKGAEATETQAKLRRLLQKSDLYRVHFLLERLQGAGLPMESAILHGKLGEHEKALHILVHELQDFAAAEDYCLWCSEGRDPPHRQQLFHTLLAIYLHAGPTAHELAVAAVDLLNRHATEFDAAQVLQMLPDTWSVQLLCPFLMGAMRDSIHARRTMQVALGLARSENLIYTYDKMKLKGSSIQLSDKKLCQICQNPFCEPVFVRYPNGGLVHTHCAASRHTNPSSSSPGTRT
active: [12] -0.433
inactive: [1] 0.005 | [2] -0.043 | [3] -0.048 | [4] -0.015 | [5] 0.06 | [6] -0.076 | [7] 0.004 | [8] 0.029 | [9] 0.009 | [10] 0.04 | [11] -0.039 | [13] 0.051 | [14] -0.018 | [15] 0.024

TCF12 isoform 3 (UniProt Q99081)
Sequence of UniProt Q99081 (Q99081 whole entry, looked up): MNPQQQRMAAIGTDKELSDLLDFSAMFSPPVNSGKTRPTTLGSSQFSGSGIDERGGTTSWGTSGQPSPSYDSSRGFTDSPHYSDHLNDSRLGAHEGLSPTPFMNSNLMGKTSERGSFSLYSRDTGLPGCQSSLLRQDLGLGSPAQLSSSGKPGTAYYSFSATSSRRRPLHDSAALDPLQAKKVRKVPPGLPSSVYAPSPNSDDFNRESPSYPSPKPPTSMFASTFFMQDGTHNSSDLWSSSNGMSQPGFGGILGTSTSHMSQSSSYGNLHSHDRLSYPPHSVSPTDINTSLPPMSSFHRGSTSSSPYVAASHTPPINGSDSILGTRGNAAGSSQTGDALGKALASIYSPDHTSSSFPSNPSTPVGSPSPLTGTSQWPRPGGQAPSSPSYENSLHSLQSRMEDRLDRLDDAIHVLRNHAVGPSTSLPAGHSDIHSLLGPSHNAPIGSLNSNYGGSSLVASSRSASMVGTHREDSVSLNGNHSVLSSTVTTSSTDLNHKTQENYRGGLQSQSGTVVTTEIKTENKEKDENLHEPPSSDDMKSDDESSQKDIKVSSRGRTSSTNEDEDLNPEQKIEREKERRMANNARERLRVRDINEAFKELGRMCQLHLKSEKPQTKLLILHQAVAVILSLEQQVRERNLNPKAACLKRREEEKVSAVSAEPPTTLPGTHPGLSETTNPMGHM
active: [12] -0.263
inactive: [1] -0.031 | [2] 0.016 | [3] 0 | [4] 0.052 | [5] -0.022 | [6] 0.02 | [7] -0.022 | [8] -0.011 | [9] -0.032 | [10] -0.043 | [11] -0.016 | [13] -0.024 | [14] -0.004 | [15] 0.006

TK1 (UniProt P04183)
Sequence of UniProt P04183 (P04183 whole entry, looked up): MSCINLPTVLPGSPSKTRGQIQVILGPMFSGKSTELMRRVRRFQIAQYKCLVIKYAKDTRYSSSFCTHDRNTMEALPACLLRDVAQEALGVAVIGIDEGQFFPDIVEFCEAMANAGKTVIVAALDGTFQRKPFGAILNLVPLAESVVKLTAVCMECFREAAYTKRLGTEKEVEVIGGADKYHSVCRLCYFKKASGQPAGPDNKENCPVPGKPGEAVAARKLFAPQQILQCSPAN
inactive: [1] -0.009 | [2] 0.002 | [3] 0.004 | [4] 0.003 | [5] -0.009 | [6] -0.03 | [7] 0.015 | [8] -0.005 | [9] -0.043 | [10] -0.003 | [11] 0.04 | [12] -0.028 | [13] -0.001 | [14] 0.014 | [15] 0.035

TTC37 (UniProt Q6PGP7)
inactive: [1] 0.03 | [2] -0.001 | [3] -0.163 | [4] 0.013 | [5] -0.085 | [7] -0.012 | [8] 0.065 | [9] 0.005 | [10] -0.087 | [11] 0.136 | [12] 0.153 | [13] 0.03 | [14] 0.046
active: [6] -0.408

From the supplement of paper PMC10849652
